{"source": "the supplement of paper PMC4894684", "system": "Toxoplasma gondii RH (in HFF)", "assay": "parasite growth relative to the screen mean (all compounds = 100%); higher = less inhibition of parasite growth", "conditions": "5 µM; 72 h; oxygen 21 %", "procedure,_shortened": "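Library compounds (10 mM DMSO stocks) were pin-transferred to 5 µM final onto confluent human foreskin fibroblasts in 96-well plates, then infected within 2 h with RH β-Gal–GFP Toxoplasma (MOI 1:5) and grown 72 h at 21% O2. Parasite number came from a CPRG β-Gal assay against in-plate standard curves. Growth is expressed relative to the screen mean (all compounds = 100%), averaged over two screens. Uninfected host-cell viability was checked by CellTiter-Blue.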", "note": "Counter-ions that a name gives are not always drawn. ± gives the standard deviation of the averaged measurements.", "data": [{"smiles": "COc1ccc([C@H]2CNC(=O)C2)cc1OC1CCCC1", "note": "[(S)-(+)-Rolipram]", "values": [{"measurement": "parasite growth", "value": "116 ± 30", "unit": "%"}]}, {"smiles": "CN1CCN(C2=Nc3cc(Cl)ccc3Nc3ccccc32)CC1", "note": "[Clozapine]", "values": [{"measurement": "parasite growth", "value": "178 ± 40", "unit": "%"}]}, {"smiles": "COc1ccc(CCN(C)CCc2ccc(OC)c(OC)c2)cc1OC", "note": "[YS-035 hydrochloride]", "values": [{"measurement": "parasite growth", "value": "136 ± 23", "unit": "%"}]}, {"smiles": "CN1CCN2c3ccccc3Cc3ccccc3C2C1", "note": "(centres undefined) [Mianserin hydrochloride]", "values": [{"measurement": "parasite growth", "value": "154 ± 39", "unit": "%"}]}, {"smiles": "C=CCNC(=O)c1cc([N+](=O)[O-])cc2c(=O)[nH]c(Nc3ccc(Cl)c(Cl)c3)nc12", "values": [{"measurement": "parasite growth", "value": "89.6 ± 4.6", "unit": "%"}]}, {"smiles": "O=C(O)CN1C(=O)c2cccc3cccc(c23)C1=O", "note": "[Alrestatin]", "values": [{"measurement": "parasite growth", "value": "100 ± 26", "unit": "%"}]}, {"smiles": "Cc1ccc(/C(=C\\CN2CCCC2)c2ccccn2)cc1", "note": "[trans-Triprolidine hydrochloride]", "values": [{"measurement": "parasite growth", "value": "96.7 ± 39", "unit": "%"}]}, {"smiles": "CC1=C(CC(=O)O)c2cc(F)ccc2/C1=C\\c1ccc([S+](C)[O-])cc1", "note": "(centres undefined) [Sulindac]", "values": [{"measurement": "parasite growth", "value": "183 ± 34", "unit": "%"}]}, {"smiles": "COc1cc2c(cc1OC)-c1c/c(=N\\c3c(C)cc(C)cc3C)n(C)c(=O)n1CC2", "note": "[Trequinsin hydrochloride]", "values": [{"measurement": "parasite growth", "value": "124 ± 37", "unit": "%"}]}, {"smiles": "C=C1C(=O)O[C@@H]2/C=C(\\C)CC/C=C(\\C)CC[C@@H]12", "note": "[Costunolide]", "values": [{"measurement": "parasite growth", "value": "30.7 ± 25", "unit": "%"}]}, {"smiles": "COc1ccc(-c2ccc(=N)n(CCCC(=O)O)n2)cc1", "values": [{"measurement": "parasite growth", "value": "133 ± 26", "unit": "%"}]}, {"smiles": "C[C@@H]1CN(CCCn2c3ccccc3c3ccccc32)C[C@H](C)N1", "note": "[Rimcazole dihydrochloride]", "values": [{"measurement": "parasite growth", "value": "31.8 ± 4.5", "unit": "%"}]}, {"smiles": "CCOC(=O)C1=C(COCCN)NC(C)=C(C(=O)OC)C1c1ccccc1Cl", "note": "(centres undefined) [Amlodipine besylate]", "values": [{"measurement": "parasite growth", "value": "87.9 ± 30", "unit": "%"}]}, {"smiles": "NS(=O)(=O)Cc1noc2ccccc12", "note": "[Zonisamide]", "values": [{"measurement": "parasite growth", "value": "131 ± 2.2", "unit": "%"}]}]}
